A selection: hits, their analogues and other compounds. The true share with any hit is near 17%.
DT40 TDP1 no CPT = qHTS for Inhibitors of human tyrosyl-DNA phosphodiesterase 1 (TDP1): qHTS in cells in absence of CPT | DT40 Tdp1-/- hTDP1 cells, no CPT, ATP luminescence, 48 h | Potency, µM (top dose mostly 46.2 µM), hits mostly inhibitors | hit rate 15% among 420,000 | AID 686978, 2013; further: nearly all actives have a fitted effect of over 55% in size
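Stably hTDP1-transfected Tdp1-null chicken DT40 cells were treated with library compounds minus camptothecin and grown for at least 48 hr at 37 °C, after which cellular ATP was quantified by luminescence.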
TDP1 cell CPT = growth inhibition of DT40 Tdp1-/-;hTDP1 cells with camptothecin (screen for TDP1 inhibitors). chicken DT40 Tdp1-/-;hTDP1 cells + 20 nM CPT, ATP luminescence, 48 h. Potency, µM (titrated, usually from 46.2 µM), most hits filed as inhibitors. hit rate 12% among 420,000. AID 686979; further: nearly all actives have a fitted effect of over 55% in size
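Chicken DT40 Tdp1-/- cells stably complemented with human TDP1 were seeded at 400 cells/well in medium containing 20 nM camptothecin, exposed to pin-transferred compounds, and grown at 37 °C for at least 48 hr. Viability was read as ATP luminescence.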
TDP1 inh = TDP1 (human) enzyme inhibition. Q9NUW8. recombinant TDP1, AlphaScreen DNA substrate cleavage. Potency, µM (titrated, usually from 130 µM), usual class: inhibitors. hit rate 0.28% among 350,000; further: nearly all actives have a fitted effect of over 40% in size
Target sequence (Q9NUW8 whole entry, looked up): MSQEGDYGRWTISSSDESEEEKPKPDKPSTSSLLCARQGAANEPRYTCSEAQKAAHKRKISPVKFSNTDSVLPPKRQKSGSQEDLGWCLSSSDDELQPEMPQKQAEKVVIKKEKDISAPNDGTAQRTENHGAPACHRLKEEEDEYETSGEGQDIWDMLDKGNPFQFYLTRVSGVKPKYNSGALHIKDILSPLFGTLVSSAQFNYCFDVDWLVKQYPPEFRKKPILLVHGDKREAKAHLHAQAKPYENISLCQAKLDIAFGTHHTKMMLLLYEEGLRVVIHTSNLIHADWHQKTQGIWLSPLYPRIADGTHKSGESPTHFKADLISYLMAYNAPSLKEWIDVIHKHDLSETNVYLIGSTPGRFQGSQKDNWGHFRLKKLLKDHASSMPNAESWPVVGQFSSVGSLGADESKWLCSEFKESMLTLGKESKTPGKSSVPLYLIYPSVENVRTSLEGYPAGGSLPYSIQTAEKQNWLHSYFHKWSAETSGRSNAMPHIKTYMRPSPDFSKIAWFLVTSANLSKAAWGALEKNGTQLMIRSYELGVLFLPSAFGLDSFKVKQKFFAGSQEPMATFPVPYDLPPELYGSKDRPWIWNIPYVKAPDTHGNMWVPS
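Enzyme-compound mixtures sat 15 min at room temperature, followed by a 5 min reaction with 15 nM final substrate and 10 min with AlphaScreen beads. Recombinant human Tdp1 was used at 1 nM final.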
ClpP mod = qHTS Assay for Activators of ClpP; hit rate 1.9% among 340,000; purified B. subtilis ClpP, FRET peptide cleavage, 20 min; Potency, µM (top dose mostly 57.5 µM); ATP-dependent Clp protease proteolytic subunit (Bacillus subtilis (strain 168)), P80244; active means well fitted falling curve with a large enough effect; inconclusive means small, poorly fitted or top-dose-only effect; inactive means no such curve, though single readings can be large or run the other way; further: the source files actives as falling curves though it sought activators and does not explain the sign; nearly all actives have a fitted effect of over 65% in size
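Buffer: 100 mM Tris/HCl pH8, 100 mM KCl, 0.05% low protease BSA, 2.5% glycerol, 0.01% Tween-20. ClpP 10 microg/mL final; 20 min RT; delta FRET normalized to ADEP and DMSO controls.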
Each line names hits and unclear results; the compound was inactive in the other large screens; ! = not active in a repeat. Unless noted, the call rests on the fitted dose curve; in most records, active means well fitted curve in the direction sought with a large enough effect; inconclusive means small, poorly fitted or top-dose-only effect, or another doubt; inactive means no such curve, though single readings can be large; an effect the other way counts as inactive or inconclusive.

CSc1ncccc1C(=O)Nc1nc2ccc(Oc3ccccc3)cc2s1	DT40 TDP1 no CPT inconclusive, TDP1 cell CPT 21µM
CCOC(=O)c1ccc(N2CC(O)=C(c3nc4ccccc4c(=O)[nH]3)C2=N)cc1	DT40 TDP1 no CPT 10µM, TDP1 cell CPT inconclusive, ClpP mod inconclusive
COCCNC(=O)c1ccc(N(C)S(=O)(=O)c2ccc(OC)c(OC)c2)cc1	none
CC(=O)c1cccc(NC(=O)C2Cc3c(-c4cccc(C(N)=O)c4)ccnc3O2)c1 (stereo not drawn)	DT40 TDP1 no CPT 16.4µM, TDP1 cell CPT 16.4µM (no result: TDP1 inh)
Cc1ccc(NC(=O)CSc2nc3ccccc3nc2N2CCCC2)cc1	DT40 TDP1 no CPT 9.2µM, TDP1 cell CPT 11.6µM (no result: TDP1 inh)
Cc1ccc(S(=O)(=O)CC(=O)NCc2ccc(Cl)cc2)cc1	none
CCc1ccc(C(C(=O)NC2CCCC2)N(C(=O)/C=C/C(=O)Nc2cc(C)on2)c2ccccc2C)cc1 (stereo not drawn)	DT40 TDP1 no CPT 16µM, TDP1 cell CPT 16µM
Cc1c(Cc2ccccc2)sc(NC(=O)/C=C/c2cccc3ccccc23)c1C(N)=O	DT40 TDP1 no CPT 3.3µM, TDP1 cell CPT 3.7µM
O=C(OCc1cn([C@@H]2CN(Cc3cccs3)[C@@H](c3ccccc3)C[C@H]2O)nn1)c1ccccc1	none (no result: TDP1 inh)
COC(=O)C(=Cc1cc(Br)c(OC)c(Br)c1)C(=O)OC	none (no result: DT40 TDP1 no CPT, TDP1 cell CPT, ClpP mod)
CCN(CC)S(=O)(=O)c1ccc2[nH]cc(C(=O)NCCCN3CCCCC3C)c(=O)c2c1 (stereo not drawn)	ClpP mod 22µM
COc1cccc(/C=C/c2nc3ccccc3nc2/C=C/c2cccc(OC)c2OC)c1OC	DT40 TDP1 no CPT 2.8µM, TDP1 cell CPT 8.9µM (no result: TDP1 inh)
COc1cc(NC(=O)c2cccc(C)c2)c(OC)cc1NC(=O)CN1CCCCC1	DT40 TDP1 no CPT 16.4µM, TDP1 cell CPT inconclusive (no result: ClpP mod)
CCN(CC)c1nc2c(S(=O)(=O)c3ccccc3)nnn2c2ccc(Cl)cc12	DT40 TDP1 no CPT inconclusive, TDP1 cell CPT inconclusive, ClpP mod inconclusive
CN(C(=O)c1cc2c(s1)-c1ccc(Cl)cc1SC2)c1cccc(C(F)(F)F)c1	DT40 TDP1 no CPT 16µM, TDP1 cell CPT 15µM
CN1CCN(C(=O)c2ccc3c(c2)N(Cc2ccc(F)cc2)C(=O)c2ccccc2S3=O)CC1 (stereo not drawn)	none
CC1(C)OC2C[C@](O)(C(N)=O)C[C@H](O)[C@H]2O1 (stereo partly drawn)	none (no result: ClpP mod)
O=C1COc2ccc(-c3csc(NCCc4ccccc4)n3)cc2N1	DT40 TDP1 no CPT 3.7µM, TDP1 cell CPT 16µM
CCCCN1C(=O)C(=O)NC[C@@H]1Cc1ccc(O)cc1	none (no result: TDP1 inh)
COc1ccc(-c2nc(N)ncc2-c2ccccc2OC)c(O)c1	TDP1 cell CPT inconclusive (no result: TDP1 inh)
O=C(c1n[nH]c2c1CCCC2)N1CCOc2ccc(C(O)C3CCCCC3)cc2C1 (stereo not drawn)	none (no result: TDP1 inh, ClpP mod)
COc1ccc(C(=O)Oc2c(Sc3ccc(Cl)cc3)c(C)nn2C(C)(C)C)cc1OC	DT40 TDP1 no CPT inconclusive, TDP1 cell CPT 23µM
c1ccc(CN2CCN(c3nc4ccccc4n4cnnc34)CC2)cc1	DT40 TDP1 no CPT inconclusive, TDP1 cell CPT 13µM
COc1ccc2c(c1)c(CC(=O)Nc1cc(C)cc(C)c1)c(C)n2C(=O)c1ccc(Cl)cc1	none
N#Cc1cc2ccc(N3CCOCC3)cc2cc1C#N	DT40 TDP1 no CPT 12µM, TDP1 cell CPT 7.3µM
CCc1cc2cc(C)cc(C)c2nc1SCC(=O)N1CCCC1	DT40 TDP1 no CPT inconclusive, TDP1 cell CPT 29µM
Cc1ccc(C2=NN(CCC(=O)NCc3ccc4c(c3)OCO4)C(=O)CC2)cc1	DT40 TDP1 no CPT inconclusive, ClpP mod 7.9µM
Cc1ccc(CN(C(=O)Cn2nnc3ccccc32)C(C(=O)NCc2ccco2)c2cccs2)cc1 (stereo not drawn)	DT40 TDP1 no CPT 23.1µM, TDP1 cell CPT inconclusive
CCCc1nn2c(=O)cc(COC(=O)c3ccc(NC(=O)COc4ccccc4)cc3)nc2s1	none
CCN(CC)C(=O)[C@H]1C[C@H](CC(=O)NCCN2CCOCC2)C(=O)N2CCc3c([nH]c4cc(-c5ccco5)ccc34)[C@]12C	DT40 TDP1 no CPT inconclusive, TDP1 cell CPT 21µM
CCOc1ccc(CNC(=O)C2CCN(Cc3cc4ccccc4n3Cc3ccccc3C)CC2)cc1	DT40 TDP1 no CPT 23µM, TDP1 cell CPT 13µM
Cc1noc(C)c1CSCC(=O)Nc1cc(S(=O)(=O)N2CCCCC2)ccc1OC(C)C	DT40 TDP1 no CPT 23µM, TDP1 cell CPT 12µM (no result: ClpP mod)
COc1cccc(-c2nc(-c3ccc(NC(=O)c4ccncc4)cc3)no2)c1	DT40 TDP1 no CPT 10µM, TDP1 cell CPT 9.2µM, ClpP mod inconclusive
COc1ccccc1CNC(=O)C(=O)NCC(c1ccco1)S(=O)(=O)c1ccc(C)cc1 (stereo not drawn)	DT40 TDP1 no CPT inconclusive, TDP1 cell CPT inconclusive
CC(=O)Nc1ccc(NS(=O)(=O)c2ccc3c(c2)n(C)c(=O)n3C)cc1	none (no result: TDP1 inh)
CCCC(=O)N1CCN(c2ccc(NC(=O)c3sc4ccccc4c3Cl)cc2)CC1	DT40 TDP1 no CPT inconclusive
CCCCN1C(=O)CCC(C(=O)O)C1c1ccc([N+](=O)[O-])cc1 (stereo not drawn)	none (no result: TDP1 inh)
COc1cccc(/C=C/c2ccncc2)c1OC	DT40 TDP1 no CPT 23µM, TDP1 cell CPT inconclusive
O=[N+]([O-])c1ccc(C=Nc2ccccc2)cc1	DT40 TDP1 no CPT inconclusive, TDP1 cell CPT inconclusive (no result: TDP1 inh)
O=C(NCC1(N2CCOCC2)CCCCC1)c1cnn(-c2nccc(-c3cccs3)n2)c1C1CC1	DT40 TDP1 no CPT 20.6µM, TDP1 cell CPT inconclusive (no result: TDP1 inh, ClpP mod)
c1ccc2c(c1)OCC(CN1CCCCC1)O2 (stereo not drawn)	none (no result: ClpP mod)
CCCn1c(C)cc(/C=C(\C#N)C(=O)OCC(=O)Nc2ccc(OC)c(Cl)c2)c1C	DT40 TDP1 no CPT 12µM
O=C1CC2c3ccccc3CCN2C(=O)CN1Cc1ccccc1 (stereo not drawn)	none (no result: TDP1 inh)
O=C(COC(=O)Cc1ccc(Cl)cc1)NCc1cccs1	none
CCC1CN(C(=O)N2CCC(C(=O)NCCN(C)C)CC2)c2ccccc2O1 (stereo not drawn)	none
Cc1ccc(NC(=S)NCc2ccc(F)cc2)c(C)c1	none (no result: ClpP mod)
Cc1nc2ccc(S(=O)(=O)N(CC(=O)Nc3cccc(C)c3C)Cc3ccccc3)cc2s1	DT40 TDP1 no CPT inconclusive
CCOc1ccc(NC(=O)c2cnc(N3CCCCC3)c3ccccc23)cc1	DT40 TDP1 no CPT 13µM, TDP1 cell CPT 21µM
COc1ccc(-c2nc(-c3ccccc3)c(-c3ccccc3)[nH]2)cc1Br	DT40 TDP1 no CPT 13µM, TDP1 cell CPT 18µM
CCc1ccc(S(=O)(=O)Nc2ccc3c(c2)n(C)c(=O)c(=O)n3C)cc1	DT40 TDP1 no CPT 15µM, TDP1 cell CPT inconclusive
CC(NCC1(N2CCOCC2)CCCCC1)C(=O)Nc1ccc(Cl)cc1Cl (stereo not drawn)	TDP1 cell CPT inconclusive
CCn1c(CCC(=O)Nc2cc(F)ccc2C)nc2cc(S(=O)(=O)N(C)C)ccc21	TDP1 cell CPT inconclusive
CCCCc1nn2c(=O)cc(COC(=O)c3ccc(NC(=O)c4cccs4)cc3)nc2s1	none

Screens from PubChem.
